# From PubChem BioAssay
# NR3A LBD binder: NR3A (human) ligand-binding domain modulation; Tm shift relative to glycine control, % at 25 µM; NR3A LBD differential scanning fluorimetry, Tm shift; 0% = protein alone, 100% = glycine-bound protein; hit rate 2.5% among 340,000;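 active = melting temperature shift of at least 10% of the positive control shift, at one fixed dose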
# ADAM17 inh: ADAM17 inhibition, QFRET primary screen; inhibition, % at 6.95 µM; hit rate 0.83% among 370,000; P78536; recombinant ADAM17, EDANS/DABCYL FRET peptide cleavage;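 active = inhibition above the mean of compounds lying between control limits plus 3 SD, set per campaign, cut at about 8.5% in these data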;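 note: 0% = DMSO-only wells as the low control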
# HGIII-sPLA2 inh: Blocks human group III sPLA2 activity; hit rate 0.56% among 370,000; AID 743126; inhibition, % at 12.2 µM; QFRET BODIPY PC-A2 liposome hydrolysis, fluorescence;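 active = inhibition above mean plus 3 SD of compounds lying within the high and low control bounds, cut at about 19% in these data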;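 note: 0% = median of test compound wells and 100% = no enzyme DMSO wells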
# FAS TE block: FAS thioesterase (human) inhibition; hit rate 0.67% among 360,000; P49327; inhibition, % at 15 µM; recombinant FAS-TE, OMFH fluorogenic substrate, fluorescence endpoint;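 active = compounds whose normalised, plate-corrected inhibition of enzyme fluorescence in the single-dose primary screen is 50% or more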;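 note: 0% = DMSO with enzyme and 100% = substrate without enzyme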
# ADAM10 inh: ADAM10 inhibition, QFRET primary screen. O14672. recombinant ADAM10, EDANS/DABCYL FRET peptide cleavage, 3 h. inhibition, % at 7 µM. hit rate 0.62% among 370,000. AID 720582;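 active = inhibition above a per-campaign cutoff equal to the mean of compounds falling between control-based bounds plus 3 SD, cut at about 20% in these data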;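 note: 0% = DMSO wells while the 100% control is not disclosed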
# Starred values were filed as active, the others as inactive; i = inactive; nt = not tested or not shown. Hits are enriched below; roughly 4.3% of the tested compounds scored in any of these assays.
SMILES,NR3A LBD binder,ADAM17 inh,HGIII-sPLA2 inh,FAS TE block,ADAM10 inh
COc1cc(C(=O)Nc2ccc(-c3nc4cc(C)ccc4o3)c(O)c2)cc(OC)c1OC,35*,-9,6,36,-17
COc1ccccc1NS(=O)(=O)c1cc([N+](=O)[O-])ccc1N/N=C/c1c[nH]c2ccccc12,23*,0,-8,3,9
O=c1cc(-c2ccc(O)c(-c3c(O)cc(O)c4c(=O)cc(-c5ccc(O)cc5)oc34)c2)oc2cc(O)cc(O)c12,18*,6,4,29,14
O=C(Nc1ccc(F)c(Cl)c1)c1cc(C2CCCCN2C(=O)c2ccc(Cl)cc2)on1 (configuration not stated),nt,-1,-3,22,-3
Cc1ccc(N=Nc2c(N)n[nH]c2N)cc1,-2,2,2,-5,3
CC(=O)Nc1ccc(C2CC(c3ccc(Cl)cc3)=NN2c2ccccc2)cc1 (configuration not stated),15*,-148,2,20,-255
O=c1ccn([C@@H]2O[C@H](CNS(=O)(=O)C3CC3)[C@@H](O)[C@H]2O)c(=O)[nH]1,14*,-2,2,-9,-8
Cc1cccc(OCC(=O)Nc2nc3ccc([N+](=O)[O-])cc3s2)c1C,-1,-1,-9,3,1
S=C(NCc1ccc2[nH]c3c(c2c1)CCCC3)Nc1ccccc1Cl,11*,3,-12,12,12
CCOc1ccc(/C=C/C(=O)Nc2ccc(OC)cc2[N+](=O)[O-])cc1,28*,5,7,-28,4
Clc1ccc(Nc2nc(-c3ccncc3)cs2)cc1,10*,-3,-4,-9,0
COCCn1c(=NC(=O)c2ccc3c(c2)OCCO3)sc2cc(S(N)(=O)=O)ccc21,-2,-252,-8,-1,i
CCOc1ccc(-c2n[nH]c(C)c2-c2ccccc2OC)c(O)c1,-16,4,-25,-2,19
COC(=O)C1CN(Cc2ccc(C)cc2)CCS(=O)(=O)N1Cc1cn(Cc2ccc(OC)cc2)nn1 (configuration not stated),nt,3,0,nt,7
NC(=O)Cn1cc(/C=N\NS(=O)(=O)c2ccc(Cl)cc2)c2ccccc21,-10,1,-2,-1,0
CSc1ccc(CN(C)C(=O)C(Cc2ccccc2)NC(=O)c2ccccc2)cc1 (configuration not stated),14*,-2,0,13,10
COc1ccc(C2CC(=O)C(c3ccc4ccccc4c3)=CN2Cc2ccccc2)cc1 (configuration not stated),nt,-1,-2,nt,-26
N=C1S/C(=C\c2ccccc2F)C(=O)N1c1ccc(F)cc1,11*,0,-1,-3,0
O=C(Nc1cccc(NC(=O)c2cccs2)c1)c1ccc2c(c1)OCO2,7,-4,-13,8,6
O=C(NCc1ccc2c(c1)OCO2)C1CC(=O)N(CCc2ccc(Cl)cc2)C1 (configuration not stated),12*,-3,2,-4,4
Cc1ccc(S(=O)(=O)N(CC(=O)N2CCC(C)CC2)Cc2ccccc2F)cc1,13*,-1,-10,16,4
CCN1C(=O)[C@H]2[C@@H](c3ccc(C)cc3)N3C(=O)N(c4ccc(OC)cc4)C(=O)[C@@]3(CC)[C@H]2C1=O,2,-2,1,-8,2
Cc1ccc(CNC(=O)c2cc(-c3ccccc3C)nn2CC2CC(c3cccnc3)=NO2)cc1 (configuration not stated),-3,3,-26,21,10
Cc1[nH]n(C(N)=S)c(=O)c1N=Nc1cccc([N+](=O)[O-])c1C,4,nt,nt,0,nt
O=C(Nc1ccc(F)cc1)Nc1ccc(NC(=O)c2ccccc2O)cc1,32*,-20,-5,1,-56
Cn1c(CCCOc2ccc(Cl)cc2Cl)nnc1SCC(=O)Nc1ccc(F)c(Cl)c1,24*,0,-4,28,3
Cc1ccc2nc(-c3ccc(SCC(=O)Nc4nc(C)cs4)nc3)[nH]c2c1,10,-6,1,-14,-21
COc1cccc(CNC(=O)[C@@H]2CCCN2C(=O)[C@@H]2CCCN2C(=O)c2ccc(Cl)cc2)c1,nt,-3,4,-7,-1
COC(=O)c1c(-c2ccc(OC)cc2)c2c(c3c4cc(OC)ccc4n(C(=O)c4ccccc4)c13)C(=O)N(C)C2,nt,-1,-2,nt,-21
